Only a selection was taken, and hits are over-represented in it overall.
RE007 growth inh: qHTS Assay for Inhibitors of the HIV-1 protein Vpr; Potency, µM (doses to about 92.2 µM), hits mostly inhibitors; 360,000 tested, 0.21% active; S. pombe RE007 Vpr strain, BacTiter-Glo ATP luminescence, 24 h; AID 651644, 2012; active = well fitted falling curve with a large enough effect; inconclusive = small, poorly fitted or top-dose-only effect; inactive = no such curve, though single readings can be large or run the other way; note: nearly all actives have a fitted effect of over 50% in size
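Fission yeast strain RE007, carrying one chromosomally integrated HIV-1 vpr copy, was seeded at OD 0.01 in PMG+AL medium with 23 nL pinned compound. After 24 h at 30 °C and 99% humidity, viability was read by BacTiter-Glo luminescence.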
LmPK inh: qHTS Assay for Inhibitors of Leishmania Mexicana Pyruvate Kinase (LmPK). Q27686. purified LmPK, Kinase-Glo ATP luminescence, 1 h. Potency, µM (top dose mostly 57.5 µM), usual class: inhibitors. 290,000 tested, 0.37% active. AID 1721, 2009
Target sequence (Q27686 whole entry, looked up): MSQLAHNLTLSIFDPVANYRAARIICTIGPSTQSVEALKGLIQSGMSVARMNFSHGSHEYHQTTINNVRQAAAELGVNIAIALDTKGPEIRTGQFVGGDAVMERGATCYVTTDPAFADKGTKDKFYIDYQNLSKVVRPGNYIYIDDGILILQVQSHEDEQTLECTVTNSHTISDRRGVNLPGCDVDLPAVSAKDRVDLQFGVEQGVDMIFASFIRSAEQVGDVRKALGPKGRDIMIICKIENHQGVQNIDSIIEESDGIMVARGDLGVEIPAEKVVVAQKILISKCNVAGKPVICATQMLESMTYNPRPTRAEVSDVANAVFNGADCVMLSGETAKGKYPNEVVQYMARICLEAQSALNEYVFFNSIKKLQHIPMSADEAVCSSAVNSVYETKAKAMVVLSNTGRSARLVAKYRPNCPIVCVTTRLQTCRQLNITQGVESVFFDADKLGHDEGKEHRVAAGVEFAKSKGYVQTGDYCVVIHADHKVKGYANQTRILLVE
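ATP generated from ADP (0.1 mM) and PEP (0.5 mM) by 0.1 nM LmPK over 1 h at room temperature (pH 7.2 imidazole buffer) was detected by coupled luciferase luminescence. Values were normalized to uninhibited and no-enzyme wells.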
Shiga inhibitor: A qHTS for Small Molecule Inhibitors of Shiga Toxin. 290,000 tested, 9.2% active. inhibition, % at 38.7 µM. Vero cells, Shiga toxin protein synthesis inhibition reporter; in the data active = inhibition mostly above about 28%, no sharp cut-off; inactive = mostly below about 43%
TbPYK inhibitor: qHTS of Trypanosoma Brucei Inhibitors | 410,000 tested, 0.12% active | TbPYK enzyme, Kinase-Glo Plus ATP luminescence, 45 min | pyruvate kinase (Trypanosoma brucei), Q57TT1 | Potency, µM (highest dose often 76.8 µM), actives largely listed as inhibitors; note: nearly all actives have a fitted effect of over 50% in size
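ADP (130 uM final) triggers the TbPYK reaction after compound addition; incubation is 45 min at room temperature. Kinase-Glo Plus is then added and luminescence imaged. Normalized data are fitted to concentration-effect curves.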
Cycloheximide cs: Cycloheximide Counterscreen for Small Molecule Inhibitors of Shiga Toxin. cell reporter, cycloheximide protein synthesis inhibition counterscreen. max response, %. 300,000 tested, 12% active; in the data active = max response mostly above about 13%, no sharp cut-off; inactive = mostly below about 14%; note: read at 38.3 µM for the half of the compounds with a filed dose
FBPA Giardia inh: qHTS Assay for Inhibitors of Fructose-1,6-bisphosphate Aldolase from Giardia Lamblia; purified Giardia FBPA; Potency, µM (top dose mostly 59.6 µM), usual class: inhibitors; 290,000 tested, 0.71% active; AID 2451, 2010; note: nearly all actives have a fitted effect of over 55% in size
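Giardia FBPA (40 nM reagent) was preincubated 10 min at RT with compound (up to 57.5 uM final), then substrate plus GAPDH/TPI/NAD/arsenate coupling system with diaphorase/resazurin was added; resorufin fluorescence (525/598 nm) was read after 20 min.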
A number is an active result; n = inactive; u = inconclusive; x = no result shown; [ ] = dose if it differs, or a comment. Unless noted, calls come from the whole dose curve; as a rule, active = well fitted curve in the direction sought with a large enough effect; inconclusive = small, poorly fitted or top-dose-only effect, or another doubt; inactive = no such curve, though single readings can be large; an effect the other way counts as inactive or inconclusive.

SMILES	RE007 growth inh	LmPK inh	Shiga inhibitor	TbPYK inhibitor	Cycloheximide cs	FBPA Giardia inh
CC(C)c1ccc(NC(=O)c2ccccc2NC(=O)C2CC=CCC2C(=O)O)cc1 (stereo unspecified)	n	n	60	n	33	x
COc1ccc(NC(=O)C(c2cc3c(cc2[N+](=O)[O-])OCO3)N(C)Cc2ccccc2)cc1 (stereo unspecified)	n	n	n	n	n	n
O=C(NC1C2CC3CC(C2)CC1C3)c1ccc2c(c1)OCO2 (stereo unspecified)	n	n	36	n	28	n
Nc1ccccc1Oc1ccc2ccccc2c1	n	n	42	n	n	n
O=C(COC(=O)c1cccnc1)Nc1ccccc1	n	n	n	n	n	n
CCn1cnc2cc(NC(=O)c3ccco3)ccc21	n	n	n	n	30	n
Cc1ccc(C2CC(=O)N(Cc3ccc(F)cc3)c3c2c(C)nn3-c2nc(C)cc(C)n2)cc1 (stereo unspecified)	x	x	x	n	x	x
CC(C)Sc1nnc(NC(=O)c2ccco2)s1	n	n	114	n	35	n
N/C(=N\OC(=O)COc1ccccc1)c1ccc(Cl)cc1	n	n	n	n	n	n
Cc1cccc(NC(=O)c2nc[nH]c2C(=O)Nc2cc(Br)ccc2F)c1	n	x	x	n	x	x
O=C(Nc1cccc(OCc2cc(=O)n3ccccc3n2)c1)Nc1cccc(C(F)(F)F)c1	x	x	x	n	x	x
O=C(Nc1ccc(F)c(F)c1)NC1CCCCC1	n	n	50	n	30	n
CCC(=O)NCCc1nc2cc(NC(=O)c3ccco3)ccc2n1C	n	n	44	n	15	n
C/C(=N/NC(=O)c1ccc(O)cc1)c1cccc([N+](=O)[O-])c1	n	n	59	n	31	n
CCOC(=O)c1nn(-c2ccc(F)cc2)cc1O	n	n[11.5 µM]	115	n	52	n
NNC(=O)c1ccc2[nH]c3c(c2c1)CCCC3	n	n	n	n	n	n
COCCNc1ncnc2c1cnn2-c1ccc(Cl)cc1	n	n	73.5	n	43.2	n
CC(=O)c1cnc(-c2ccccc2Cl)s1	u	n	n	n	n	n
COCCN(CCOC)c1ncnc2c1cnn2-c1ccccc1	n	n	34.2	n	15.1	n
CN(c1ccccc1)c1nc(N)c([N+](=O)[O-])c(N2CCCCC2)n1	n	n	61.1	n	31.8	n
O=[N+]([O-])c1ccc(CN2CC(N3CCC(Cc4ccccc4)CC3)CS2(=O)=O)cc1 (stereo unspecified)	n	x	x	n	x	x
COc1cccc2cc(C(=O)c3ccc([N+](=O)[O-])cc3)oc12	n	n	n	n	23	n
Cc1[nH]c2ccccc2c1/C=N/NC(=O)CNC(=O)c1ccc2c(c1)OCCO2	n	n	n	n	n	n
CCCc1cc(=O)[nH]c(SCC(=O)Nc2ccc(C)cc2)n1	n	n	n	n	n	n
O=[N+]([O-])c1ccc(O)c(C=NN2CCCCC2)c1	n	x	x	n	x	x
Cn1c(CCNC(=O)c2ccco2)nc2cc(NC(=O)C3CCCCC3)ccc21	n	n	37	n	12	n
Cn1c(CCNC(=O)c2ccco2)nc2cc(NC(=O)c3ccco3)ccc21	n	n	49	n	23	n
Cc1ccc(-n2nnnc2CNC(=O)c2cc(C(F)(F)F)cc(C(F)(F)F)c2)cc1C	x	x	x	n	x	x
CCc1ccc2oc(-c3cccc(NC(=O)C(C)(C)Oc4ccc(Br)cc4)c3)nc2c1	x	x	x	n	x	x
S=C(NCCc1ccccc1)NCCc1cnc[nH]1	n	n	x	n	16	n

Screens as filed in PubChem BioAssay.
